Inconclusive results are not listed. The source made the active and inactive calls. How the source made its calls, unless noted: active means hit-call score of the fitted dose curve at least 0.9, where 1 is the maximum; inactive means score below 0.9.
Experiments:
[1] = read-out: E-selectin (Homo sapiens) (UniProt P16581); test: BSK_3C_Eselectin: BioMAP Diversity Plus: 3C Assay for Eselectin Biomarker Activity (AID 2283015); details: primary human endothelial cells (HUVEC); actives raise or lower the signal;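 on outcome: cell surface E-selectin protein quantified by ELISA 24 h after dosing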
In short: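 HUVEC, 3C stimulation; compound exposure 24 h; E-selectin by ELISA; gain- or loss-of-signal fitted bidirectionally vs DMSO baseline.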

[2] = read-out: Interleukin-1 alpha (IL1a), IL1A (gene 3552); test: BSK_BE3C_IL1a: BioMAP Diversity Plus: BE3C Assay for Interleukin-1 alpha (IL1a) Biomarker Activity (AID 2283016); details: primary human bronchial epithelial cells; actives raise or lower the signal
In short: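 Cultures of primary human bronchial epithelial cells receive test chemical. After 24 h, IL-1a is quantified by ELISA, while parallel wells are fixed in TCA and SRB-stained for total protein. Changes in either direction are fitted relative to DMSO.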

[3] = read-out: Monocyte Chemoattractant Protein-1 (MCP1), CCL2 (gene 6347); test: BSK_3C_MCP1: BioMAP Diversity Plus: 3C Assay for Monocyte Chemoattractant Protein-1 (MCP1) Biomarker Activity (AID 2283017); details: primary human endothelial cells (HUVEC); actives raise or lower the signal
In short: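 HUVEC, 3C system; 24 h chemical exposure; MCP-1 by ELISA; bidirectional curve fit vs DMSO baseline.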

[4] = read-out: Interleukin-8 (IL8), CXCL8 (gene 3576); test: BSK_3C_IL8: BioMAP Diversity Plus: 3C Assay for Interleukin-8 (IL8) Biomarker Activity (AID 2283020); details: primary human endothelial cells (HUVEC); actives raise or lower the signal
In short: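 Human vascular endothelial cells (umbilical vein) in the 3C system; IL-8 level detected by ELISA at 24 h post-dose, with DMSO as baseline.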

[5] = read-out: Monokine induced gamma interferon (MIG), CXCL9 (gene 4283); test: BSK_3C_MIG: BioMAP Diversity Plus: 3C Assay for Monokine induced gamma interferon (MIG) Biomarker Activity (AID 2283021); details: primary human endothelial cells (HUVEC); actives raise or lower the signal;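 on AC50: MIG protein level measured by immunoassay in the treated endothelial cultures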
In short: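 After 24 h of treatment, human umbilical vein endothelial cultures (3C system) had their MIG biomarker level determined by ELISA, with DMSO serving as negative control.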

[6] = target: human Vitamin D Receptor (VDR), VDR (gene 7421) (UniProt P11473); test: ATG_VDR_TRANS: Attagene TRANS-FACTORIAL HepG2 Assay for human Vitamin D Receptor (VDR) (AID 2283022; active means hit-call score of the fitted dose curve at least 0.9, where 1 is the maximum)
In short: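 RT-PCR/capillary electrophoresis read-out of reporter mRNA induction in transiently transfected HepG2; 24 h dosing; chimeric NR-Gal4 (TRANS format); gain-of-signal fit against DMSO baseline.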

[7] = read-out: Monocyte Chemoattractant Protein-1 (MCP1), CCL2 (gene 6347); test: BSK_4H_MCP1: BioMAP Diversity Plus: 4H Assay for Monocyte Chemoattractant Protein-1 (MCP1) Biomarker Activity (AID 2283018); details: primary human endothelial cells (HUVEC); actives raise or lower the signal
In short: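 Readout: MCP-1 ELISA on compound-treated HUVEC, sampled 24 h post-dosing. Baseline and negative control DMSO; bidirectional fit. Overt toxicity checked alongside by sulforhodamine B protein staining at time of biomarker measurement.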

[8] = read-out: Human Leukocyte Antigen - DR isotype (HLADR), HLA-DRA (gene 3122); test: BSK_3C_HLADR: BioMAP Diversity Plus: 3C Assay for Human Leukocyte Antigen - DR isotype (HLADR) Biomarker Activity (AID 2283019); details: primary human endothelial cells (HUVEC); actives raise or lower the signal;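 on outcome: ELISA of cell-surface HLA-DR on HUVEC 24 h after dosing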
In short: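 HUVEC, 3C stimulation, 24 h post-dose; HLA-DR by ELISA; bidirectional curve fit vs DMSO baseline; gain or loss of signal scored.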

[9] = target: human Thyroid Receptor alpha (THRa1), THRA (gene 7067) (UniProt P10827); test: ATG_THRa1_TRANS: Attagene TRANS-FACTORIAL HepG2 Assay for human Thyroid Receptor alpha (THRa1) (AID 2283014; active means hit-call score of the fitted dose curve at least 0.9, where 1 is the maximum)
In short: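 Transient HepG2 transfection, NR-Gal4 chimera driving GAL4-UAS reporters; 24 h compound exposure; total RNA, oligo(dT) RT, PCR, fluorescent primer extension, capillary electrophoresis. Upward direction vs DMSO control.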

human Vitamin D Receptor (VDR), VDR (gene 7421), sequence (P11473 whole entry, looked up, the tested form may be a part): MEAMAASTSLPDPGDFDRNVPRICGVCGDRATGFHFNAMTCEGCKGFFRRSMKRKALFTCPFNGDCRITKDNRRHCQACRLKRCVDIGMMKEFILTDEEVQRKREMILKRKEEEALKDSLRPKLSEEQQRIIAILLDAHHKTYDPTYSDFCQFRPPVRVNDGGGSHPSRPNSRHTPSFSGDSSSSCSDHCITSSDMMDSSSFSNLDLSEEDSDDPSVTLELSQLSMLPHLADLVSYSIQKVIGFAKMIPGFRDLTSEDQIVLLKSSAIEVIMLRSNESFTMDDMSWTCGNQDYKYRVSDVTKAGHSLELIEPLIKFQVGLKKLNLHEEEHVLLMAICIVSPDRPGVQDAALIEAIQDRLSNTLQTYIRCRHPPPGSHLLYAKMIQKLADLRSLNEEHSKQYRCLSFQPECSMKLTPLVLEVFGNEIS
human Thyroid Receptor alpha (THRa1), THRA (gene 7067), sequence (P10827 whole entry, looked up, the tested form may be a part): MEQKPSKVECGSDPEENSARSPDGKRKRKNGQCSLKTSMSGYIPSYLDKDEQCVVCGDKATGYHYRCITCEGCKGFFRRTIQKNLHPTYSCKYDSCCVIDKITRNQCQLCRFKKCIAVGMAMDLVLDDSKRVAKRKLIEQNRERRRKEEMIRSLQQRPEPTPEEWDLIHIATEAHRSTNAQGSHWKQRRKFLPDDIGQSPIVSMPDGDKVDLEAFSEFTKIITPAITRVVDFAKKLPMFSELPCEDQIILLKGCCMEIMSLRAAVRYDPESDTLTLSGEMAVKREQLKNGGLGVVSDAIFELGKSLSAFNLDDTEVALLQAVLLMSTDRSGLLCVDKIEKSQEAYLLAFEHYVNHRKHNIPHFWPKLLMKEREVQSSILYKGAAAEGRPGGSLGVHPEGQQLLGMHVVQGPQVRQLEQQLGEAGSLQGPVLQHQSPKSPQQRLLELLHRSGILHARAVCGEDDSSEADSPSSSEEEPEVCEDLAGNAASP
E-selectin (Homo sapiens), sequence (P16581 whole entry, looked up): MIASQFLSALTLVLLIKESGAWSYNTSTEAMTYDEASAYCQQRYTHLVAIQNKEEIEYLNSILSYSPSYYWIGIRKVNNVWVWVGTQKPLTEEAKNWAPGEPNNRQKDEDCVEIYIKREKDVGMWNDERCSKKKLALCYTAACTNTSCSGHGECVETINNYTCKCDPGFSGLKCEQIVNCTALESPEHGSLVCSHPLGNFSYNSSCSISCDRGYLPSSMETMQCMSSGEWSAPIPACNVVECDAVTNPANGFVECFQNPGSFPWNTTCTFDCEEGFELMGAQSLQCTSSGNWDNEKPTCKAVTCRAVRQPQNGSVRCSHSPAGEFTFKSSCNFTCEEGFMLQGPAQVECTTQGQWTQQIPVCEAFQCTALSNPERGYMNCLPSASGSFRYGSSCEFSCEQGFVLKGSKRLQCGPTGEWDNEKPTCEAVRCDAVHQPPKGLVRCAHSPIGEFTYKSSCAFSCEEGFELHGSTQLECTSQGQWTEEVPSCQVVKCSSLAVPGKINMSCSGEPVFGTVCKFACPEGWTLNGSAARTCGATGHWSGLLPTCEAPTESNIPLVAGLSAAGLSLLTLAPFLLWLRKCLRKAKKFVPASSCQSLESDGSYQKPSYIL

NC(=O)c1nc(-c2cccc(-c3cc(F)ccc3OCC(F)(F)C(F)(F)F)c2)n[nH]1
AC50 [1]: 34.9 µM (active)
AC50 [2]: 38.8 µM (active)
AC50 [3]: 35.3 µM (active)
AC50 [4]: 34.4 µM (active)
AC50 [5]: 41.4 µM (active)
outcome [6]: inactive

Oc1ccc2ccccc2c1
outcome [1]: inactive
outcome [2]: inactive
outcome [3]: inactive
outcome [4]: inactive
outcome [5]: inactive
outcome [6]: inactive

CC[C@@H]1C[C@H](N(Cc2cc(C(F)(F)F)cc(C(F)(F)F)c2)C(C)=O)c2cc(C(F)(F)F)ccc2N1C(=O)OC(C)C
outcome [1]: inactive
outcome [2]: inactive
outcome [3]: inactive
outcome [7]: inactive
outcome [4]: inactive
outcome [6]: inactive

OC12N=C(c3ccccc3)SC1Cc1cc(Cl)ccc12 (stereo not given)
outcome [1]: inactive
outcome [2]: inactive
outcome [3]: inactive
outcome [7]: inactive
AC50 [8]: 33.8 µM (active)
outcome [4]: inactive
outcome [5]: inactive
outcome [6]: inactive

CC1(C)NC(=O)N(c2ccc([N+](=O)[O-])c(C(F)(F)F)c2)C1=O
outcome [9]: inactive
outcome [1]: inactive
outcome [2]: inactive
outcome [3]: inactive
outcome [4]: inactive
outcome [6]: inactive

CCOC(=O)O[C@H](C)OC(=O)c1ccc2c(c1)cc(C(=O)NC1CCN(C(C)C)CC1)n2Cc1cc(-c2ccc(Cl)s2)on1
AC50 [1]: 7.05 µM (active)
AC50 [2]: 11 µM (active)
AC50 [3]: 6.56 µM (active)
AC50 [7]: 5.27 µM (active)
AC50 [4]: 6.77 µM (active)

CC(=O)N1CCN(c2ccc(OC[C@H]3CO[C@](Cn4ccnc4)(c4ccc(Cl)cc4Cl)O3)cc2)CC1
outcome [1]: inactive
outcome [2]: inactive
AC50 [3]: 31.9 µM (active)
AC50 [7]: 26.4 µM (active)
AC50 [4]: 31.3 µM (active)
AC50 [5]: 34.5 µM (active)
outcome [6]: inactive

Cc1cc(F)ccc1-c1cc(N2CC[C@@H](O)[C@H]2CO)ncc1N(C)C(=O)C(C)(C)c1cc(C(F)(F)F)cc(C(F)(F)F)c1
AC50 [1]: 10.9 µM (active)
AC50 [2]: 14.6 µM (active)
AC50 [3]: 10 µM (active)
AC50 [7]: 6.91 µM (active)
AC50 [4]: 9.76 µM (active)
outcome [6]: inactive

Oc1ccccc1
outcome [1]: inactive
outcome [2]: inactive
outcome [3]: inactive
outcome [7]: inactive
outcome [8]: inactive
outcome [4]: inactive

c1ccc2n[nH]nc2c1
outcome [9]: inactive
outcome [1]: inactive
outcome [2]: inactive
outcome [3]: inactive
outcome [4]: inactive

O=C1CCC(C2CCCCC2)CC1
outcome [9]: inactive
outcome [1]: inactive
outcome [2]: inactive
outcome [3]: inactive
outcome [4]: inactive
outcome [6]: inactive

CN1C(=O)CC[C@H]1c1cccnc1
outcome [1]: inactive
outcome [2]: inactive
outcome [3]: inactive
outcome [8]: inactive
outcome [4]: inactive
outcome [5]: inactive

COc1cccc([C@H](O)C2CCN(CCc3ccc(F)cc3)CC2)c1OC
outcome [1]: inactive
outcome [2]: inactive
outcome [3]: inactive
outcome [4]: inactive
outcome [6]: inactive

CC[C@H](NC(=O)c1cc(F)ccc1NS(=O)(=O)c1cccc2cccnc12)c1ccccc1
outcome [1]: inactive
outcome [2]: inactive
outcome [3]: inactive
outcome [8]: inactive
outcome [4]: inactive
outcome [5]: inactive
outcome [6]: inactive

CCCC(=O)OCCC(C)C
outcome [9]: inactive
outcome [1]: inactive
outcome [2]: inactive
outcome [3]: inactive
outcome [4]: inactive
outcome [6]: inactive

CC/C(=C(/CC)c1ccc(O)cc1)c1ccc(O)cc1
AC50 [1]: 31.5 µM (active)
AC50 [2]: 29.9 µM (active)
AC50 [3]: 31 µM (active)
AC50 [4]: 32.6 µM (active)
AC50 [5]: 35.8 µM (active)
outcome [6]: inactive

CC(C)(C)c1cc(/C=C2\SC(N)=NC2=O)cc(C(C)(C)C)c1O
AC50 [1]: 29.3 µM (active)
outcome [2]: inactive
AC50 [3]: 30.6 µM (active)
AC50 [4]: 30.1 µM (active)

CCCCCCCCCCCO
outcome [9]: inactive
AC50 [1]: 32 µM (active)
outcome [2]: inactive
outcome [3]: inactive
AC50 [4]: 28.6 µM (active)
outcome [5]: inactive
AC50 [6]: 159 µM (active)

CN1C(=O)N(c2ccccc2Br)Cc2cnc(Nc3ccc4c(c3)OCC(CO)O4)nc21 (stereo not given)
AC50 [1]: 15.2 µM (active)
AC50 [2]: 2.57 µM (active)
AC50 [3]: 14.7 µM (active)
AC50 [4]: 12.2 µM (active)
AC50 [5]: 25.3 µM (active)

CC(C)(O)c1ccc(CNC(=O)c2cccnc2Oc2ccc3nonc3c2)cc1
outcome [1]: inactive
outcome [2]: inactive
outcome [3]: inactive
outcome [7]: inactive
outcome [4]: inactive
outcome [6]: inactive

CCCCCc1ccc(N)cc1
outcome [9]: inactive
outcome [1]: inactive
outcome [2]: inactive
outcome [3]: inactive
outcome [4]: inactive
outcome [5]: inactive
outcome [6]: inactive

Clc1cc(Cl)c2c(c1)N=C1CCCCCN1C2
outcome [1]: inactive
outcome [2]: inactive
outcome [3]: inactive
outcome [4]: inactive

From PubChem BioAssay (EPA / NIEHS)
